The text below walks through data of PubChem BioAssay AID602447 (National Center for Advancing Translational Sciences (NCATS), 2012).

The target in the test is Beta-2 adrenergic receptor (Homo sapiens) (UniProt P07550). The test can be described thus: qHTS for antagonists of the Thyroid Stimulation Hormone Receptor: Hit Validation with Beta-2 Adrenergic Receptor. To be noted: B2AR-expressing cells, cAMP HTRF, antagonist counterscreen; hits give high values. From the text: The thyroid-stimulating hormone receptor (TSHR) is a member of the 7 trans-membrane-spanning receptor (7TMR) family of cell surface receptors. TSHR-mediated hyperthyroidism is important in thyroid pathology. The development of small molecule antagonists of TSHR may lead to therapeutic approaches for TSHR-mediated hyperthyroidism caused by constitutively activating mutations or stimulating auto-antibodies associated with Graves' disease. Graves' disease is the leading cause of hyperthyroidism and is caused by autoantibodies that stimulate TSHR (TsAbs) causing thyroid growth and unregulated overproduction of thyroid hormones and existing treatments have liabilities (agranulocytosis). In addition, TSHRs are known to be expressed in multiple extrathyroidal tissues including bone, brain, kidney, testis, fat and cells of the immune system but the role of the TSHR in these tissues is not clear. Therefore, TSHR antagonists/inverse agonists could be used as probes of extrathyroidal TSHR function. Finally, TSHR inverse agonists, which are a subclass of antagonists that inhibit agonist-independent (or basal or constitutive) TSHR signaling, could be used to inhibit TSH-independent signaling in patients with recurrent or metastatic thyroid cancer who are receiving thyroid hormone to suppress TSH. […]
Chain of Beta-2 adrenergic receptor (Homo sapiens) (P07550 whole entry, looked up): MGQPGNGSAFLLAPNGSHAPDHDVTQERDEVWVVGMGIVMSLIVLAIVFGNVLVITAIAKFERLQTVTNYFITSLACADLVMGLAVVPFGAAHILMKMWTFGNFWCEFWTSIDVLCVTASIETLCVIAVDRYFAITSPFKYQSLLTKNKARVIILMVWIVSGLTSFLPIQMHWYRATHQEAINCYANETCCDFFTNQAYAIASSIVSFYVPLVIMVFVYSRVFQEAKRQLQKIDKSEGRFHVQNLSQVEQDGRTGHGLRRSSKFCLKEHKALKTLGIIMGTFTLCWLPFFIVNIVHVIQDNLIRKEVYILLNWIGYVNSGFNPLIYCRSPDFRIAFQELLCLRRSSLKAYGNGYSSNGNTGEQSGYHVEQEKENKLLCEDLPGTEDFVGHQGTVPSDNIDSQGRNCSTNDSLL
Background: Quantitative high-throughput screening tests each substance at several concentrations.

The structures appear in SMILES notation. Inconclusive results are not listed. Calls of active or inactive are those of the source. How the calls were made is not given here.

Turning to `N#CC(C#N)=NNc1ccc(-n2ccc(C(F)(F)F)n2)cc1`, the max inhibition is 91.9% (active).
